TDP1 cell noCPT – qHTS for Inhibitors of human tyrosyl-DNA phosphodiesterase 1 (TDP1): qHTS in cells in absence of CPT; DT40 Tdp1-/- hTDP1 cells, no CPT, ATP luminescence, 48 h; Potency, µM (series often up to 46.2 µM), inactives show at the top dose activity change, negative = growth inhibition, actives largely listed as inhibitors; hit rate 15% among 420,000; AID 686978, 2013; further: potency means the concentration at half of the fitted maximal effect; nearly all actives have a fitted effect of over 55% in size
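No-CPT arm: Tdp1-/-;hTDP1 DT40 cells (400/well) plus compounds, incubated ≥48 hr at 37 °C. Readout CellTiter-Glo luminescence.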
TDP1 cell CPT – DT40-hTDP1 cell growth loss with CPT; Potency, µM (doses to about 46.2 µM), for the others: at the highest dose activity change, negative = growth inhibition, usual class: inhibitors; chicken DT40 Tdp1-/-;hTDP1 cells + 20 nM CPT, ATP luminescence, 48 h; hit rate 12% among 420,000; AID 686979; further: potency means the concentration at half of the fitted maximal effect; nearly all actives have a fitted effect of over 55% in size
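Cell growth measured by CellTiter-Glo luminescence after a minimum 48 h, 37 C compound exposure with 20 nM CPT in Tdp1-knockout DT40 cells stably expressing hTDP1, seeded 400/well; qHTS titration format.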
ELG1 DNA repair – inhibitors of ELG1-dependent DNA repair in HEK293T cells; HEK293T ELG1-luciferase reporter, luminescence, 16 h; DNA damage induced by 5-fluorouridine; Potency, µM (highest dose often 46.1 µM), for inactives: top-dose activity change, negative = inhibition, most hits filed as inhibitors; hit rate 2.3% among 330,000; AID 504467; further: potency means the concentration at half of the fitted maximal effect; nearly all actives have a fitted effect of over 55% in size
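Step one: seed 2,000 cells per well. Step two: pin-transfer compound or DMSO alongside 5-fluorouridine. Step three: incubate 16 hr, 37 °C, 5% CO2. Step four: add ONE-Glo, wait 30 min, read luminescence.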
HT1080 IDH1KD tx – toxicity to HT-1080 IDH1 knockdown cells (counter line). HT-1080 IDH1 knockdown viability, ATP luminescence, 48 h. Potency, µM (titrated, usually from 46.1 µM), for the others: at the highest dose activity, negative = toxicity, actives largely listed as cytotoxic. hit rate 2% among 360,000;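 further: potency means the concentration at half of the fitted maximal effect; 0% = DMSO wells and -100% = cell-free medium wells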
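Using the IDH1-knockdown HT-1080 line run in the same batch and compound series as the NT line, viability after 48 h at 37 °C was determined by CellTiter-Glo luminescence and expressed as % activity.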
IL1B secr inh – inflammasome signaling inhibition, IL-1 beta readout | THP-1 LPS/ATP IL-1B secretion, AlphaLISA, 16 h; hits give low values | hit rate 4.7% among 360,000 | activity change, % at 57.5 µM; in the data active means activity change below about -50%; inconclusive means mostly about -30% to -49%
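THP-1 cells pretreated 1 hr with compounds (up to 57.5 uM final), then stimulated with LPS (250 ng/mL final) plus ATP (1.25 mM final); secreted IL-1B measured by AlphaLISA after 16 hr, decreased signal indicating inhibition.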
HT1080-NT tox – kills 2HG-producing HT-1080-NT fibrosarcoma cells | HT-1080-NT fibrosarcoma viability, CellTiter-Glo ATP luminescence, 48 h | Potency, µM (series often up to 46.1 µM), for inactives: at the top dose activity, negative = less viability, hits mostly cytotoxic | hit rate 1.6% among 360,000;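 further: NT is the 2HG producing partner of a matched IDH1 knockdown line; potency means the concentration at half of the fitted maximal effect; 0% = DMSO-treated cells and -100% = media-only wells without cells; nearly all actives have a fitted effect of over 55% in size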
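Read-out is CellTiter-Glo luminescence after 10 minutes at room temperature, following 48 hours' compound treatment of HT-1080-NT cells (750 cells/well, RPMI, 5% FBS, 37 degrees C).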
* marks the source's active call; other numbers are inactive results; ? = inconclusive; nt = no result given. In the library only some 19% were active in any assay of this set; here they are far more common. Unless noted, the call rests on the fitted dose curve; in most records, active means well fitted curve in the direction sought with a large enough effect; inconclusive means small, poorly fitted or top-dose-only effect, or another doubt; inactive means no such curve, though single readings can be large; an effect the other way counts as inactive or inconclusive. Unless noted, on the % scale 0 is the no-effect control and ±100 the full control effect.

SMILES | TDP1 cell noCPT | TDP1 cell CPT | ELG1 DNA repair | HT1080 IDH1KD tx | IL1B secr inh | HT1080-NT tox
C=CCC(NCc1ccccc1)c1ccc(Cl)cc1 (centres undefined) | 13µM* | ? | -7.5% | -2.8% | -14.8 | -5.8%
CCc1nn2c(=O)cc(COC(=O)c3ccc(NC(=O)COc4ccccc4C)cc3)nc2s1 | -23.8% | 12.1% | nt | nt | nt | nt
Cc1ccc(C)c(OCCC(=O)Nc2ccccc2C(=O)NC2CC2)c1 | -13.9% | -7.3% | -11.6% | 9.3% | 13.2 | 4.0%
O=C(COc1ccc(C(=O)c2ccccc2)cc1)NC1CCCCC1 | -17.7% | -6.4% | 1.5% | 11.8% | 12.9 | 1.7%
Cc1cc(C)n2nc(SC(C)C(=O)N3CC(C)OC(C)C3)nc2n1 (centres undefined) | -4.4% | ? | 24.1% | -3.7% | -6.5 | 0.0%
O=C(CCC1CCCN(C(=O)c2ccc3[nH]ccc3c2)C1)N1CCN(c2ccccn2)CC1 (centres undefined) | 20.6µM* | 23.1µM* | ? | -14.2% | ? | -17.6%
Cc1c(CC(=O)N2CCC(C(=O)O)CC2)c(=O)oc2cc3c(cc12)CCC1(CCCCC1)O3 | -8.9% | 0.9% | 17.9% | -9.5% | 11.6 | -3.1%
Cc1[nH]n(-c2ccc([N+](=O)[O-])cc2)c(=O)c1C=NCCN1CCN(C(=O)c2cccc(F)c2)CC1 | 9.2µM* | 14.6µM* | 2.4% | 16.4µM* | 11.8 | 18.4µM*
Cc1ccc(NC(=S)NC2CCN(Cc3ccccc3)CC2)c(C)c1 | ? | ? | -0.1% | 11.9% | -56.7* | -0.6%
CC(=O)Nc1cc(-c2ccccc2)nn1Cc1ccc(Cl)cc1 | 1.5% | -17.8% | -25.3% | -1.7% | -20.2 | -3.3%
O=C(N/N=C/c1cccc(F)c1)c1ccc(Cl)cc1 | -5.3% | 27.2% | ? | -8.3% | 0.0 | -1.6%
CC1(c2nnnn2Cc2ccccc2)CCC(=O)N1CC1CCCCC1 (centres undefined) | ? | ? | nt | -9.1% | 14.4 | -2.5%
C[C@@]12C(=O)N(CC3CCCO3)CC(=O)N1[C@@H]1c3ccccc3OC[C@@H]1[C@@H]2c1ccccc1 (some centres undefined) | -22.6% | -1.0% | nt | 9.8% | -20.5 | 13.4%
Cc1ccccc1-c1nc(-c2ccccn2)no1 | ? | ? | ? | 20.6µM* | -0.8 | 23.1µM*
CCCCc1c(C)nc(Nc2ccc(OC)cc2)[nH]c1=O | 13µM* | ? | 6.0% | 1.8% | 1.5 | 20.2%
Cc1ccc(C)c(NC(=O)CN(C)C(=O)c2cc3ccccc3oc2=O)c1 | 3.3% | 2.9% | ? | 8.3% | 17.1 | 17.1%
CCc1cc2c(=O)c(-c3cscn3)coc2c(CN(C)C)c1O | 2.31µM* | 1.46µM* | -22.7% | -16.8% | 11.0 | -21.5%
CC(C)(C)c1ccc(C(=O)NCc2ccc(Cl)cc2)cc1 | -9.0% | -15.3% | ? | -28.3% | -4.4 | -23.3%
Cc1cc(C)cc(C(=O)Nc2c3c(nn2-c2ccccc2C)CS(=O)(=O)C3)c1 | -23.2% | -9.4% | nt | nt | nt | nt
Cc1ccc2[nH]cc(C(=O)CCl)c2c1 | 4.11µM* | 2.59µM* | ? | 20.6µM* | -100.7* | 16.4µM*
Cc1cc(Cl)cc2sc(=S)[nH]c12 | -27.4% | -7.0% | nt | -12.6% | 29.6 | -27.3%
CC(=O)/C(=N/Nc1cccc(C)c1)N1CCOCC1 | ? | 6.51µM* | 1.1% | ? | -1.7 | -5.3%
CCc1ccccc1NC(=O)CSc1nc2c(oc3ccccc32)c(=O)n1-c1ccccc1 | 18.4µM* | 23.1µM* | nt | nt | nt | nt
O=C(NCCc1ccc(Cl)cc1)c1ccc2c(c1)N(Cc1c(F)cccc1Cl)C(=O)CS2 | 2.59µM* | 9.2µM* | nt | nt | nt | nt
CC1CCC2(CC1)C(Nc1cccc(Cl)c1)=NC(=S)N2CC#N (centres undefined) | 16.4µM* | ? | -26.5% | -26.0% | -3.6 | ?
SMILES | TDP1 cell noCPT | TDP1 cell CPT | ELG1 DNA repair | HT1080 IDH1KD tx | IL1B secr inh | HT1080-NT tox
Cc1cc(/C=C/c2nc3ccccc3s2)ccc1N(C)C | 1µM* | 1.41µM* | nt | nt | nt | nt
O=C(NN=C(c1ccccc1)c1ccccc1)C(CCl)C1CCCCC1 (centres undefined) | -14.0% | -0.6% | 13.3% | 7.4% | 34.1 | 9.0%
Nc1nc(NCc2ccccc2)c2[nH]cnc2n1 | 1.3% | -8.6% | nt | nt | nt | nt
Cc1ccc(Cn2c(SCC(=O)C(C)(C)C)nc3ccsc3c2=O)cc1 | 14.6µM* | 20.6µM* | nt | nt | nt | nt
Fc1cc(NC(=S)NCc2ccc(CNC(=S)Nc3ccc(Cl)c(F)c3)cc2)ccc1Cl | 13µM* | ? | -5.3% | -22.3% | 21.1 | -25.6%
COc1ccc(Br)c(C=O)c1OS(=O)(=O)c1ccc(C)cc1 | ? | ? | nt | ? | 19.2 | -3.0%
COC(=O)/C=c1\[nH]c2nnc(C)n2c1=O | -4.2% | -1.4% | -1.2% | -2.4% | 23.1 | 29.1%
COc1cc(NC(=O)c2nc(-c3ccncc3)no2)cc(OC)c1OC | ? | -27.7% | nt | nt | nt | nt
CCC(C)(C)NC(=O)C(c1sccc1C)N(Cc1ccco1)C(=O)c1csnn1 (centres undefined) | 16.4µM* | 16.4µM* | -14.5% | -2.1% | -11.2 | 1.9%
CC(NC(=O)COC(=O)c1ccc(N(C)C)cc1)c1ccccc1 (centres undefined) | ? | ? | ? | 18.4µM* | 7.4 | -21.2%
Cc1cccc(C=CC(=O)c2ccccc2)c1 | 23.1µM* | ? | nt | -16.1% | -28.2 | -2.2%
CCc1nnc(NC(=O)CSc2nccn2-c2cc(C)cc(C)c2)s1 | 16.4µM* | 23.1µM* | ? | -2.0% | -10.9 | 13.8%
COc1cc2cc(C(c3nnnn3C3CCCC3)N(C)C3CCCCC3)c(=O)[nH]c2cc1OC (centres undefined) | 25.1µM* | 15.8µM* | -13.4% | ? | -7.1 | -14.8%
CNS(=O)(=O)c1ccc2nc(NC(=O)c3ccc(N4C(=O)CCC4=O)cc3)sc2c1 | 20.6µM* | ? | 27.1% | 1.0% | 13.1 | -2.7%
Nc1cc(=O)[nH]c(SCC(=O)Nc2cccc(S(=O)(=O)N3CCCCC3)c2)n1 | -2.0% | 1.9% | -4.2% | -1.8% | 26.2 | 0.0%
O=C(Nc1ccc(S(=O)(=O)N2CCN(Cc3ccccc3)CC2)cc1)c1cnccn1 | 5.17µM* | 9.2µM* | ? | -12.7% | 0.0 | -6.2%
COc1ccc(CCNC(=O)C(=O)NCC(c2ccco2)S(=O)(=O)c2ccccc2)cc1OC (centres undefined) | ? | -27.8% | nt | nt | nt | nt
COC(C(=O)N/N=C(\C)c1ccc(C(C)(C)C)cc1)c1ccccc1 (centres undefined) | ? | ? | ? | ? | ? | -6.8%
CCOC(=O)c1nc(N2CCN(c3ccc(F)cc3)CC2)c2c(C)noc2n1 | -13.4% | -23.3% | nt | nt | nt | nt
CC/C(=N\Nc1ccc([N+](=O)[O-])cc1)c1ccccc1 | ? | ? | ? | -27.6% | -51.0* | -23.6%
Cc1cc(NC(=O)c2cccnc2)ccc1NC(=O)c1cc2ccccc2o1 | 10.3µM* | 13µM* | ? | 0.6% | -18.0 | 0.2%
